Drawing on the supplement of paper PMC10981050, this text covers cell viability for eleven compounds.

Several values for one entry are separate records, joined by “and”; a condition that tells them apart may be missing. Equal entries are not always repeated. Structures can show the parent of a compound that is named as a salt.

In the experiment the test system is K562. Kind of experiment: cell viability relative to vehicle control; higher = less cytotoxic. The following applies: 10 µM; SRSF2 genotype: SRSF2 P95H/wt. In a few lines: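 Each screen used CRISPR-edited mutant and wild-type clones from four leukaemia lines. Compounds were acoustically dispensed at a single 10 µM dose, and CellTiter-Glo luminescence was read after 48 h with the supernatant first removed. Viability was analysed in Genedata Screener and given as percent of the on-plate vehicle control.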
Take `O=C1c2ccccc2C(=O)C1c1ccccc1` [Phenindione (Rectadione)]: the cell viability – broadly, a read-out of living cells in per cent, often relative to untreated cells – is 103% and 98.4%. As to `CNCC[C@@H](Oc1ccccc1C)c1ccccc1` [Atomoxetine HCl], the cell viability was 111% and 112%.

Take `CCNC(=O)[C@@H]1CCCN1C(=O)[C@H](CCCN=C(N)N)NC(=O)[C@H](CC(C)C)NC(=O)[C@@H](CC(C)C)NC(=O)[C@H](Cc1ccc(O)cc1)NC(=O)[C@H](CO)NC(=O)[C@H](Cc1c[nH]c2ccccc12)NC(=O)[C@H](Cc1cnc[nH]1)NC(=O)[C@@H]1CCC(=O)N1` [S3718 Leuprolide Acetate.cdx]: the cell viability was 104% and 107%. Next, `Cc1onc(-c2c(F)cccc2Cl)c1C(=O)N[C@@H]1C(=O)N2[C@@H]1SC(C)(C)[C@@H]2C(=O)O` [Flucloxacillin sodium]: 96.6% and 89.9%.

As to `CC(CCc1ccccc1)NCC(=O)c1ccc(O)c(C(N)=O)c1` (stereo unspecified) [Labetalone hydrochloride], the cell viability was 92.1% and 89.7%.

With `COc1cc(C(=O)N(CCCc2ccccc2)Cc2ccc(CC(=O)O)cc2)cc(OC)c1C`, the cell viability was 95.6% and 98%. Regarding `O=C1N=C(O)NC1(c1ccccc1)c1ccccc1` [Phenytoin sodium (Dilantin)], the cell viability was 98% and 104%.

Turning to `Cn1c(Nc2ccc(C(F)(F)F)cc2)nc2cc(Oc3ccnc(-c4ncc(C(F)(F)F)[nH]4)c3)ccc21`, the cell viability was 59.6% and 69.8%. In the case of `CCc1cncnc1N1CCN(Cc2nc3ccc(C(F)(F)F)cc3[nH]2)CC1`, the cell viability is 72.3% and 72.8%.

As to `N#Cc1cc(-c2n[nH]c(-c3ccncc3)n2)ccn1` [Topiroxostat], the cell viability was 90.1% and 106%.

`O=C1c2c(O)cc(O)cc2OC(c2ccc(O)c(O)c2)C1O` (stereo unspecified) [Taxifolin (Dihydroquercetin)]: the cell viability is 97.9% and 94.4%.
